Active and inactive are the calls of the source.
Assays:
[1] = compound effects on lung adenocarcinoma cell viability – A549, calcein-AM fluorescence, 48 h, basal, profiling panel (AID 1162); settings: higher = more signal
[2] = compound effects on differentiated 3T3-L1 adipocyte viability – cell-based, 3T3-L1 adipocytes, calcein-AM fluorescence, 48 h, basal, profiling panel (AID 1163); settings: 3T3-L1 adipocytes viability, higher = more signal
[3] = compound effects on hepatocellular carcinoma cell viability – HepG2, calcein-AM fluorescence, 48 h, basal, profiling panel (AID 1164); settings: higher = more signal
[4] = compound effects on multiple myeloma cell viability – MM1S, calcein-AM fluorescence, 48 h, basal, profiling panel (AID 1165); settings: higher = more signal;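 further: viability of MM1S multiple myeloma cells under basal unstimulated conditions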
[5] = calcein-AM signal in unstimulated myeloma cells – cell-based, calcein-AM fluorescence, 48 h, PK04 Diversity Set, profiling panel (AID 1166); settings: RPMI8226 myeloma viability, higher = more signal;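 further: cells grown under basal conditions without added stimulus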
[6] = JC-1 mitochondrial signal, unstimulated HepG2 cells – cell-based, JC-1 fluorescence, 24 h, 100 nL compound, profiling panel (AID 1167); settings: HepG2 mitochondrial potential, higher = more signal
[7] = JC-1 mitochondrial signal, unstimulated adipocytes – cell-based, JC-1 fluorescence, 3T3-L1 adipocytes, 24 h, 100 nL compound, profiling panel (AID 1168); settings: JC-1 mitochondrial fluorescence, higher = more signal, called active from +8 up or from −8 down
[8] = JC-1 mitochondrial signal, unstimulated myeloma cells – cell-based, JC-1 fluorescence, RPMI8226, 24 h, 100 nL compound, profiling panel (AID 1169); settings: JC-1 mitochondrial potential fluorescence, higher = more signal
[9] = JC-1 mitochondrial signal, unstimulated MM1S myeloma – cell-based, JC-1 fluorescence, 24 h, 100 nL compound, profiling panel (AID 1170); settings: MM1S mitochondrial potential, higher = more signal
[10] = resazurin metabolic signal in A549 cells – cell-based, resazurin fluorescence, 24 h, PK04 Diversity Set, profiling panel (AID 1171); settings: A549 viability, higher = more signal, called active from +8 up or from −8 down
Further: test concentration not given here.

Row | Structure (SMILES) | z-score [1] | z-score [2] | z-score [3] | z-score [4] | z-score [5] | z-score [6] | z-score [7] | z-score [8] | z-score [9] | z-score [10]
1 | O=C1O[C@@H](c2ccccc2)[C@@H](c2ccccc2)N2[C@@H](c3ccccc3OCCO)[C@]3(C(=O)Nc4ccc(C#CC5(O)CCCCCC5)cc43)[C@@H](C(=O)N3CCCCCCC3)[C@H]12 | -1.66 | 1.48 | -0.0161 | -0.651 | -2.59 | -1.4 | 0.644 (inactive) | -0.96 | -1.33 | -0.64 (inactive)
2 | Cc1ccc(S[C@]2(C(=O)NCCN3CCOCC3)CC(=O)N(C(C)C)[C@@H]2c2ccc(CO)cc2I)cc1 | 2.91 | 0.557 | 2.66 | -2.39 | -1.47 | 1.64 | 0.604 (inactive) | -1.01 | -0.635 | -1.13 (inactive)
3 | C=C(CCCC)C(=O)CC[C@@H](OC(C)=O)c1ccc(OCCO)cc1 | -0.0836 | 0.997 | -0.439 | -1.97 | -1.92 | -0.338 | -0.362 (inactive) | -0.793 | -0.36 | 0.325 (inactive)
4 | O=C1O[C@H](c2ccccc2)[C@H](c2ccccc2)N2[C@H]1[C@@H](C(=O)O)[C@]1(C(=O)Nc3ccccc31)[C@H]2c1ccc(OCCO)cc1 | -0.29 | 1.11 | -0.119 | 0.338 | -2.44 | -0.706 | 0.254 (inactive) | -0.295 | 0.0484 | 0.683 (inactive)
5 | COC(=O)C[C@H]1O[C@]2(C(=O)N(C)c3ccccc32)[C@@H](C)[C@@H]1[Si](C)(C)c1ccccc1 | -0.843 | 1.01 | -1.05 | -0.344 | -0.0598 | -0.57 | 0.611 (inactive) | -0.0109 | 0.425 | 1.38 (inactive)
6 | CN1C(=O)C2C=CC(C(O)c3ccc([N+](=O)[O-])cc3)N(Nc3ccccc3)C2C1=O (stereo not given) | -1.06 | -1.33 | -0.581 | 0.13 | -0.772 | -1.05 | -1.92 (inactive) | -0.199 | -0.522 | -1.36 (inactive)
7 | C=C(C(=O)CC[C@@H](OC(=O)c1ccccc1-c1ccccc1C(=O)O)c1ccc(OCCO)cc1)C(C)C | -0.514 | 0.517 | 0.654 | -3.22 | -2.98 | -0.556 | -1.2 (inactive) | -0.787 | -0.547 | -0.0237 (inactive)
8 | COCCCNC(=O)[C@]1(Cc2ccccc2N=[N+]=[N-])N=C(c2ccc(OCCCO)cc2)O[C@@H]1c1ccccc1 | -0.751 | 0.16 | -0.757 | -3.22 | -3.9 | 2.34 | 1.84 (inactive) | -1.27 | -0.774 | 0.345 (inactive)

Reference: PubChem BioAssay
